The nature of assay [1]: Nuclear factor erythroid 2-related factor 2/antioxidant responsive element (Nrf2/ARE) small molecule agonists: qHTS cell viability counter screen in human keratinocytes (AID 1919968; active means well fitted curve in the direction sought with a large enough effect in the repeat runs; an effect the other way counts as inactive or inconclusive; further: nearly all actives have a fitted effect of over 55% in size; further: potency means the concentration at half of the fitted maximal effect). An outline of the steps: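 Parallel cytotoxicity read: KeratinoSens HaCaT cells, compound treatment 23 h, viability by CellTiter-Fluor fluorescence 1 h post-reagent.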
The nature of assay [2]: Nuclear factor erythroid 2-related factor 2/antioxidant responsive element (Nrf2/ARE) small molecule agonists: luciferase reporter gene qHTS assay in human keratinocytes (AID 1919969). Further: nearly all actives have a fitted effect of over 35% in size.
Assay [3] deals with Gonadotropin-releasing hormone receptor (Homo sapiens) (UniProt P30968). The assay can be described thus: Human gonadotropin-releasing hormone receptor (GnRHR) small molecule agonists, calcium flux assay in GnRHR-HEK293 cells (AID 1920063). Further: nearly all actives have a fitted effect of over 35% in size. The method in brief:
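Calcium flux, agonist mode, human GnRHR stably integrated in HEK293; dye 1 h at 37 C before compound; Ex/Em=480/540 kinetic read, 3 min; 15 concentrations, triplicate.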

Assay [4] addresses KiSS-1 receptor (Homo sapiens) (UniProt Q969F8). The assay can be described thus: Human kisspeptin (KISS1R) small molecule agonists, calcium flux assay in KISS1R-HEK293 cells (AID 1920064; active means well fitted curve in the direction sought with a large enough effect in the repeat runs; an effect the other way counts as inactive or inconclusive). The method in brief: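 Triplicate 15-concentration series were applied to dye-loaded human KISS1R HEK293 cells, and agonist-evoked calcium fluorescence was captured for 3 min.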
The nature of assay [5]: G protein-coupled receptor (GPCR) small molecule agonists, calcium flux assay: HEK293 wild type cell line counter screen (AID 1920065). An outline of the steps: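 Non-specific calcium responders were flagged by adding DMSO-dissolved compounds to dye-loaded cells and reading 480/540 nm fluorescence each second for 3 min; ATP served as positive control.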
Assay [6] can be described thus: p53 small molecule agonists, cell-based qHTS assay with human liver microsomes (AID 1963577). The method in brief: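 Fluorescence of the beta-lactamase reporter in p53RE-bla cells, detected with LiveBLAzer substrate (2 h, room temperature, dark), served as the read-out after 16 h compound exposure at 37 C with human liver microsomes and NADPH, each 0.5 mg/mL final.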

Assay [7] can be described thus: p53 small molecule agonists, cell-based qHTS assay with rat liver microsomes (AID 1963578). The method in brief:
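Cells carrying a p53 response element–beta-lactamase reporter were plated and rested 5 h, then dosed with compound in DMSO plus rat liver microsomes and NADPH, each at 0.5 mg/mL final. After 16 h at 37 C, LiveBLAzer substrate was added for 2 h.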

A short description of assay [8]: p53 small molecule agonists, cell-based qHTS assay with human liver microsomes: qHTS cell viability counter screen (AID 1963579). Further: nearly all actives have a fitted effect of over 45% in size. Further: potency means the concentration at half of the fitted maximal effect. The method in brief: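 Cytotoxicity counter screen: p53RE-bla, 4,000 cells/well; 5 h settle, 37 C/5% CO2; cpd + HLM 0.5 mg/mL + NADPH 0.5 mg/mL (final); 16 h, 37 C; CellTiter-Glo, 30 min RT, luminescence.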
A short description of assay [9]: p53 small molecule agonists, cell-based qHTS assay: qHTS cell viability counter screen (AID 1963581). Further: nearly all actives have a fitted effect of over 45% in size. An outline of the steps:
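Multiplexed with the reporter read, a CellTiter-Glo step (30 min, room temperature) gauges ATP-based viability of HCT-116 p53RE-bla cells after 16 h compound incubation at 37 C.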

Assay [10] is described as follows: p53 small molecule agonists, cell-based qHTS assay (AID 1963582; active means well fitted activation curve with a large enough effect in the signal ratio in the repeat runs, not every such curve was filed as active; the % refers to the signal ratio). An outline of the steps:
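Beta-lactamase reporter cells (p53RE-bla) treated with compounds for 16 h at 37 C; FRET substrate, 2 h, room temperature; fluorescence intensity.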

Assay [11] concerns the target 5-hydroxytryptamine receptor 2A (Homo sapiens) (UniProt P28223). The assay can be described thus: 5-hydroxytryptamine receptor 2A (HTR2A) small molecule antagonists, cell-based qHTS assay (AID 1963586). Further: nearly all actives have a fitted effect of over 45% in size. Further: potency means the concentration at half of the fitted maximal effect. An outline of the steps: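 CHO cells stably expressing human HTR2A were plated for 18 h at 37 C, then loaded with calcium dye for 1 h. Compounds were preincubated 5 min at room temperature before DOI (4 nM solution) was added. Kinetic fluorescence was read for 3 min.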

For assay [12] the target is unchanged. The assay can be described thus: 5-hydroxytryptamine receptor 2A (HTR2A) small molecule agonists, cell-based qHTS assay (AID 1963587). Further: nearly all actives have a fitted effect of over 30% in size. The method in brief: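 HTR2A-CHO cells, plated 18 h at 37 C/5% CO2, dye-loaded 1 h at 37 C; compounds in DMSO added by pin tool (agonist mode). Intracellular calcium flux read as kinetic fluorescence on FDSS over 2 min at 1 s intervals.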

Assay [13] has as its target Muscarinic acetylcholine receptor M1 (Homo sapiens) (UniProt P11229). The assay can be described thus: Cholinergic receptor muscarinic 1 (CHRM1) small molecule antagonists, cell-based qHTS assay (AID 1963588). Further: nearly all actives have a fitted effect of over 40% in size. Further: potency means the concentration at half of the fitted maximal effect. An outline of the steps: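 Compounds were tested at 15 concentrations in three independent runs. Dye-loaded CHRM1-CHO cells were exposed 5 min at room temperature before stimulation by acetylcholine added at 50nM. Intracellular calcium was read kinetically on FDSS for 3 min.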

Assay [14] has the same target. The assay can be described thus: Cholinergic receptor muscarinic 1 (CHRM1) small molecule agonists, cell-based qHTS assay (AID 1963589). Further: nearly all actives have a fitted effect of over 35% in size. An outline of the steps: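 qHTS, 15-point titration, 3 independent runs: compounds pin-transferred onto dye-loaded CHRM1-CHO cells (human M1), calcium fluorescence followed every second to detect agonism.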
The target in assay [15] is Beta-2 adrenergic receptor (Homo sapiens) (UniProt P07550). The experiment in a line: Adrenergic beta2 receptor (ADRB2) small molecule antagonists, cell-based qHTS assay (AID 1963592). Further: series mostly up to about 92 µM; nearly all actives have a fitted effect of over 50% in size. An outline of the steps: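 Assay format: CHO-ADRB2 cells, 18-20hr seeding at 37C/5% CO2, then compound plus 1nM isoproterenol agonist mix for 0.5hr RT. Homogeneous time-resolved fluorescence cAMP detection after 1hr, expressed as 665/615 nm ratio.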

The target in assay [16] is D(2) dopamine receptor (Homo sapiens) (UniProt P14416). The experiment in a line: Dopamine D2 receptor (DRD2) small molecule antagonists, cell-based qHTS assay (AID 1963595; active means well fitted inhibition curve with a large enough effect in the signal ratio in the repeat runs, with a control signal flat; the % refers to the signal ratio). An outline of the steps:
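HEK293 cells stably expressing DRD2, preincubated with 0.1 mM Ro20-1724 and compounds 10 min, were stimulated with 200 nM NKH477 plus 12 nM quinpirole for 30 min at room temperature; cAMP measured by HTRF (665/620 nm).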

Assay [17] in a line: p53 small molecule agonists, cell-based qHTS assay with rat liver microsomes: qHTS cell viability counter screen (AID 1963580). Further: nearly all actives have a fitted effect of over 45% in size. An outline of the steps: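 Luminescent ATP readout (CellTiter-Glo, 30 min at room temperature) reports viability of p53RE-bla HCT-116 cells after 16 h at 37 C with test compounds under metabolic activation by rat liver microsomes and NADPH at 0.5 mg/mL final each.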

Assay [18] in a line: cAMP Responsive Elements (CRE) small molecule agonists, cell-based qHTS assay (AID 1963590). The method in brief:
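Quantitative HTS for CRE agonists: HEK 293T CRE-bla cells, overnight plating, 3 h compound incubation at 37 C/5% CO2, then 2 h room-temperature LiveBLAzer B/G FRET substrate loading.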

A short description of assay [19]: cAMP Responsive Elements (CRE) small molecule antagonists, cell-based qHTS assay (AID 1963591; active means well fitted inhibition curve with a large enough effect in the signal ratio in the repeat runs, not every such curve was filed as active; the % refers to the signal ratio). The method in brief:
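Fluorescence intensity from cleaved LiveBLAzer B/G substrate (2 h, room temperature) quantified CRE-bla activity in HEK 293T cells exposed 3 h to compound with 0.25 uM final NKH477.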

The target of assay [20] is D(2) dopamine receptor (Homo sapiens) (UniProt P14416). The assay can be described thus: Dopamine D2 receptor (DRD2) small molecule agonists, cell-based qHTS assay (AID 1963594). Further: nearly all actives have a fitted effect of over 35% in size. The method in brief: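 HEK293 cells stably expressing DRD2 were cultured 24 h at 37 C, then given Ro20-1724 (0.1 mM final) and compounds for 10 min at room temperature. NKH477 (200nM) was then added for 30 min. cAMP was read by HTRF.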

Unmarked numbers belong to inactive results. Results filed as inconclusive are left out. Activity calls are given as the source filed them. Unless noted, the call rests on the fitted dose curve.

Sequence of D(2) dopamine receptor (Homo sapiens) (P14416 whole entry, looked up): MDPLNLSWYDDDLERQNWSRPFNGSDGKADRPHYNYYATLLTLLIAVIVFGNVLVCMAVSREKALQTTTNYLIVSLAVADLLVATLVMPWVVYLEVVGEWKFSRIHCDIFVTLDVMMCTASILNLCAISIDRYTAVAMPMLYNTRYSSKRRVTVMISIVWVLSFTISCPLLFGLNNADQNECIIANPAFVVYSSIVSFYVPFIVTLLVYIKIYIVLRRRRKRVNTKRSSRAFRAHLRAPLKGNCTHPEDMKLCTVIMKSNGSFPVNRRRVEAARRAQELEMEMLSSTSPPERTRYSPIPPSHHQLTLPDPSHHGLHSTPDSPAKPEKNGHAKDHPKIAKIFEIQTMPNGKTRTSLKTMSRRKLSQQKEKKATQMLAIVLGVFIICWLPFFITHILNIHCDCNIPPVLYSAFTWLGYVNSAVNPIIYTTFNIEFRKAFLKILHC
Sequence of Muscarinic acetylcholine receptor M1 (Homo sapiens) (P11229 whole entry, looked up): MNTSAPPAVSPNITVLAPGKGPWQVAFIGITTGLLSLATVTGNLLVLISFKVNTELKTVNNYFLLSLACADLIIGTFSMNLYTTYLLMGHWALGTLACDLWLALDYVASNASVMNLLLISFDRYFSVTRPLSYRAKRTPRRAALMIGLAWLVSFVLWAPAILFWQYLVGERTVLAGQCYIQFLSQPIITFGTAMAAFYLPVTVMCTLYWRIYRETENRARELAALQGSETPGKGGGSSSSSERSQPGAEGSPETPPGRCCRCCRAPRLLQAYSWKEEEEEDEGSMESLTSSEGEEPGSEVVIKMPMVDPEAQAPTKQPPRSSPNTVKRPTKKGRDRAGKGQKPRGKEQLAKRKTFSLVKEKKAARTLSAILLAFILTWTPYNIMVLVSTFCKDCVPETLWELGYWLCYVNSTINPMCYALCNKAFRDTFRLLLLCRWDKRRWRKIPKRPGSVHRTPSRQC
Sequence of KiSS-1 receptor (Homo sapiens) (Q969F8 whole entry, looked up): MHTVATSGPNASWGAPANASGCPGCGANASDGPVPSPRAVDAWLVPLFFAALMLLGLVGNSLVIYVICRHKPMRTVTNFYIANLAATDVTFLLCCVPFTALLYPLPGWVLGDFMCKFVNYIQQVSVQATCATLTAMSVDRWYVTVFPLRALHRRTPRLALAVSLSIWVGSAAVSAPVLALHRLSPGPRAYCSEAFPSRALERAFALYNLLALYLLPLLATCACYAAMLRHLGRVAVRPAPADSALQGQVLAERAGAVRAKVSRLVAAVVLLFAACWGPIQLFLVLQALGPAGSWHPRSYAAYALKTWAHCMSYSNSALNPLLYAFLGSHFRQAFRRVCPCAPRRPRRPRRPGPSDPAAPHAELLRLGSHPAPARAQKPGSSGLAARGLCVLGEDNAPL
Sequence of Beta-2 adrenergic receptor (Homo sapiens) (P07550 whole entry, looked up): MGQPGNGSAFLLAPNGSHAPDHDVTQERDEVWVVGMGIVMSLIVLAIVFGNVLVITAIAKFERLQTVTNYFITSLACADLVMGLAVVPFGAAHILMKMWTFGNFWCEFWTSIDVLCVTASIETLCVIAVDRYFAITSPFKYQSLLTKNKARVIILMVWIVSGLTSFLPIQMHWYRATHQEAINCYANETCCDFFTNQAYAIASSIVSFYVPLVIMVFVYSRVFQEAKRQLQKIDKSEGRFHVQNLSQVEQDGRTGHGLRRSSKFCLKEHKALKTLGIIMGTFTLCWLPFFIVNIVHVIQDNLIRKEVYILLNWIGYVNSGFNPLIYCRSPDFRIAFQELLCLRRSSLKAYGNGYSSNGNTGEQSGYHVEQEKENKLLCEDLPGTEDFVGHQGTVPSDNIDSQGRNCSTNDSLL
Sequence of Gonadotropin-releasing hormone receptor (Homo sapiens) (P30968 whole entry, looked up): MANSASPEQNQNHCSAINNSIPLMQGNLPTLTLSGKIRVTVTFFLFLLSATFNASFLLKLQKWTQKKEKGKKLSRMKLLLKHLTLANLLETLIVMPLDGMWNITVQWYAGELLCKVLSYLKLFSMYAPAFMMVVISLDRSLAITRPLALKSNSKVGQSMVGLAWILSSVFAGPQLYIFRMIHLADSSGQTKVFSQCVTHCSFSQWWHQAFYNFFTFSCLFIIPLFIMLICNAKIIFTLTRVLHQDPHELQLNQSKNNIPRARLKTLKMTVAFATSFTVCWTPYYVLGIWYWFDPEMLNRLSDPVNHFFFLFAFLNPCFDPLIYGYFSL
Sequence of 5-hydroxytryptamine receptor 2A (Homo sapiens) (P28223 whole entry, looked up): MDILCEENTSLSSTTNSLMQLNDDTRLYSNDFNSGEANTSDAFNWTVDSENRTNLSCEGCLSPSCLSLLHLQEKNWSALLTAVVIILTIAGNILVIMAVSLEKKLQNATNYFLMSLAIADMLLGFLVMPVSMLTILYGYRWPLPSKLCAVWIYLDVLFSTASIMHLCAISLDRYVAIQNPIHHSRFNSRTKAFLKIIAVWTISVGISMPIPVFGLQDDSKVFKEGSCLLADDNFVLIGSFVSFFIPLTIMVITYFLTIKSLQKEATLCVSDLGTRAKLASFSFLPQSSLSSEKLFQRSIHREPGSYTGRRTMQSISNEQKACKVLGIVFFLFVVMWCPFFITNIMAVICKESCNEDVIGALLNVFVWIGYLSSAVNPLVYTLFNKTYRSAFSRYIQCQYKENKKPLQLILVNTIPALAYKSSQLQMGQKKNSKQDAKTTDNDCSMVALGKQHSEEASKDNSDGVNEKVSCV

In the case of `CC(Cl)C(C)Cl` (centres undefined), the Potency result in assay [1], in [2], in assay [3], in assay [4], in assay [5] and in assay [6] was “inactive” throughout. In addition, the Potency entry in [7], in assay [8], in [9], in assay [10], in assay [11] and in [12] was “inactive” throughout. For the same compound, the Potency entry in assay [13], in assay [14], in [15] and in assay [16] was “inactive” each time.
On to `Cl/C=C\Cl`, for which the Potency result in [1], in [2], in assay [3], in assay [4], in assay [5] and in [6] was “inactive” in each case. In addition, the Potency result in assay [7], in assay [8], in [17], in [11], in [12] and in [13] was “inactive” in each case. In addition, the Potency result in [14], in assay [18], in [19], in assay [15], in [20] and in assay [16] was “inactive” in each case.
For `COC(=O)c1ccccc1S(=O)(=O)NC(=O)Nc1nc(C)nc(OC)n1`, the Potency entry in assay [1], in [2], in assay [3], in assay [4], in [5] and in assay [6] was “inactive” each time. The Potency result in assay [7], in [8], in [9], in [10], in assay [11] and in [12] was “inactive” each time. Moreover, the Potency entry in assay [13], in [14], in assay [18], in [15], in assay [20] and in assay [16] was “inactive” in each case.
On to `COc1ccc(OC)c(C=O)c1`, for which the Potency entry in [1], in assay [2], in assay [3], in assay [4], in [5] and in [6] was “inactive” throughout. Besides, the Potency result in assay [7], in assay [8], in assay [17], in assay [11], in assay [12] and in assay [13] was “inactive” throughout. Moreover, the Potency entry in assay [14], in assay [18], in assay [19], in assay [15], in [20] and in [16] was “inactive” each time.
As for `CC(=O)OC1(c2ccccc2)CCN(CCc2ccccc2)CC1`, the Potency result in [1], in assay [2], in assay [3], in [4], in assay [5] and in [6] was “inactive” throughout. In addition, the Potency result in assay [7], in assay [8], in [9], in assay [10], in assay [12] and in assay [13] was “inactive” in each case. Besides, the Potency result in assay [14], in [19], in assay [15], in assay [20] and in [16] was “inactive” throughout. Besides, the Potency in assay [11] was 9.65 µM (active).
In the case of `Oc1c(Br)c(Br)c(Br)c(Br)c1Br`, the Potency was 30.8 µM (active) in assay [1], 23.1 µM (active) in assay [8] and 30 µM (active) in assay [13]. The Potency result in [2], in assay [3], in assay [4], in assay [5], in assay [6] and in [7] was “inactive” throughout. The Potency entry in assay [17], in assay [10], in assay [14], in [15], in assay [20] and in assay [16] was “inactive” in each case.
In the case of `COC(=O)N(C(=O)N1COC2(C(=O)OC)Cc3cc(Cl)ccc3C2=N1)c1ccc(OC(F)(F)F)cc1` (centres undefined), the Potency result in assay [1], in assay [2], in assay [3], in assay [4], in [5] and in assay [6] was “inactive” in each case. For the same compound, the Potency result in [7], in assay [8], in [9], in [10], in [12] and in [13] was “inactive” throughout. In addition, the Potency entry in [14], in assay [18], in assay [19], in [15], in assay [20] and in assay [16] was “inactive” each time.
For `CC(Cl)(Cl)[N+](=O)[O-]`, the Potency entry in assay [1], in assay [2], in assay [3], in assay [4], in assay [5] and in assay [6] was “inactive” in each case. The Potency result in assay [7], in assay [8], in assay [9], in [10], in assay [11] and in assay [13] was “inactive” in each case. Moreover, the Potency result in assay [14], in [18], in assay [19], in [15], in assay [20] and in [16] was “inactive” each time.

Source of the values: PubChem BioAssay (Tox21).
